# Test results from PubChem BioAssay (Tox21).
# Active and inactive are the calls of the source. The call rests on the fitted dose curve; in most records, active means well fitted curve in the direction sought with a large enough effect in the repeat runs; inconclusive means weak or mixed curves; inactive means flat fitted curve, though single readings scatter.
# Experiment: qHTS assay to test for compound auto fluorescence at 460 nm (blue) in HEK293 cell free culture (AID 720681)
# Conditions: cell-free medium, autofluorescence 405/460 nm (blue); series mostly up to 91.3 µM
# Text: U.S. Tox21 Program National Center for Advancing Translational Sciences [NCATS] NIH Chemical Genomics Center [NCGC] U.S. Environmental Protection Agency [EPA] National Institutes of Environmental Health Sciences [NIEHS] National Toxicology Program [NTP] U.S. Food and Drug Administration [FDA] Tox21 Assay Overview: Compound auto fluorescence often interferes with screening of the compound library against various biological targets and signaling pathways. Some of these compounds may have fluorophoric properties. Such properties may interfere with the assay outputs resulting in false positives and/or negatives. To decrease such complications and ensure the compound activities are relevant in terms of biological response, the Tox21 10K compound library was screened for auto fluorescence. From the fluorophores used as reporter signals in our screening assays, the auto fluorescence equivalencies of compounds against three fluorophores have been evaluated: Triamterene, Fluorescein and Rose Bengal sodium for blue, green and red fluorescence, respectively. The fluorescence intensities were measured using Excitation/Emission wavelengths at 405/460nm, 485/535nm and 540/590nm for blue, green and red labels, respectively. This assay includes the blue fluorescence data.
# Tox21 Assay Protocol Summary: 5 uL of culture medium (DMEM containing 10% FBS) per well was dispensed into black wall/clear bottom 1536-well plates using a Multidrop Combi Dispenser (ThermoFisher Scientific, Waltham, MA). After 23 nL compound or DMSO vehicle was transferred into assay plate by a pintool work station (Kalypsys, San Diego, CA), fluorescence intensities in the assay plates were measured by an Envision (PerkinElmer, Shelton, CT) plate reader using three labels for measuring blue, green and red fluorescence at […] 460, 535 and 590nm respectively.
row,SMILES,outcome
1,ClC(Cl)c1ccccc1,inactive
2,CNc1cnn(-c2cccc(C(F)(F)F)c2)c(=O)c1Cl,inactive
3,COc1cc(-c2ccc(N)c(OC)c2)ccc1N,inactive
4,O=C(O)c1cc(Oc2ccc(C(F)(F)F)cc2Cl)ccc1[N+](=O)[O-],inactive
5,C=C(C)C(=O)OCC(CC)CCCC (stereo not given),inactive
6,C[C@]12CC[C@H](O)CC1=CC[C@@H]1[C@@H]2CC[C@]2(C)C(=O)CC[C@@H]12,inactive
7,CCNc1nc(Cl)nc(NC(C)C)n1,inactive
8,CCSC(=O)N1CCCCCC1,inactive
9,CN1C(=O)CCS(=O)(=O)C1c1ccc(Cl)cc1 (stereo not given),inactive
10,CN(C)CCC#N,inactive
11,Cc1cccc(N)c1C,inactive
12,Cc1ccccc1N,inactive
13,CNC(=O)O/N=C/C(C)(C)S(C)=O (stereo not given),inactive
14,CNC(=O)O/N=C/C(C)(C)S(C)(=O)=O,inactive
15,CNC(=O)O/N=C/C(C)(C)SC,inactive
16,ClCCOCCCl,inactive
17,FC(F)(F)c1ccc(Cl)cc1,inactive
18,CSc1nnc(C(C)(C)C)c(=O)n1N,inactive
19,CC[N+](=O)[O-],inactive
20,CCOP(=S)(OCC)Oc1ccc([N+](=O)[O-])cc1,inactive

row,SMILES,outcome
1,C[C@H]1C(=O)O[C@@H]2CCN3CC=C(COC(=O)[C@](C)(O)[C@]1(C)O)[C@H]23,inactive
2,O=C(O)CCCc1ccc(N(CCCl)CCCl)cc1,inactive
3,COS(=O)(=O)OC,inactive
4,COP(=S)(OC)SCN1C(=O)c2ccccc2C1=O,inactive
5,c1ccc2c(c1)CCCC2,inactive
6,C=CC(=O)OCC(CC)CCCC (stereo not given),inactive
7,C=CC(=O)OCCCCCC(C)C,inactive
8,CCOC(=O)CC(SP(=O)(OC)OC)C(=O)OCC (stereo not given),inactive
9,CC(=O)/C=C/c1ccccc1,inactive
10,COC(C)(C)CCCC(C)C/C=C/C(C)=C/C(=O)OC(C)C (stereo not given),inactive
11,Cc1cccc(C)c1NC(=O)CN1CCCC1=O,inactive
12,N#Cc1ccccn1,inactive
13,O=C(O)C1C(C(=O)O)C2(Cl)C(Cl)=C(Cl)C1(Cl)C2(Cl)Cl (stereo not given),inactive
14,CC12CC1(C)C(=O)N(c1cc(Cl)cc(Cl)c1)C2=O (stereo not given),inactive
15,OC[C@@H](O)[C@H]1O[C@@H]2O[C@H](C(Cl)(Cl)Cl)O[C@@H]2[C@H]1O,inactive
16,[N-]=[N+]=CC(=O)OC[C@H](N)C(=O)O,inactive
17,CC(C)CCCCCCOC(=O)c1ccccc1C(=O)OCCCCCCC(C)C,inactive
18,Nc1cccc(Cl)c1,inactive
19,COP(=S)(OC)Oc1ccc(SC)c(C)c1,inactive
20,Cc1cc(Cl)ccc1OC(C)C(=O)O (stereo not given),inactive
